Whole data set: some 33,000 sequences, median “e-score” near -0.05, cut for the highest 2% near 0.38. The sample holds the highest values, similar sequences and a random draw of the others, so the mix is not that of the screen.

The assay concerns the target T1, SIX1-Q177R homeodomain (human, UniProt Q15475 108-198, Q177R).
T1 sequence: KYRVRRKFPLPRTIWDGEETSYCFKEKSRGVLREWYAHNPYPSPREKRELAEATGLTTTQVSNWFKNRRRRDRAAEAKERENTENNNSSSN
The assay is described as follows: universal protein binding microarray; Universal all-10-mer PBM (8x60K, AMADID 030236), 300 nM GST-tagged protein, Alexa Fluor 488 anti-GST; buffer, salt, pH and temperature not stated (as in Berger); high values mean tight binding. Conditions: protein: ivt; tags: N-terminal GST; dsDNA, one strand shown. A digest of the protocol:
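Duplicate protein binding microarrays (universal 'all 10-mer', 8×60K format) were incubated with GST-tagged homeodomains at 300 nM final concentration. Binding was quantified as 8-mer E-scores with the Universal PBM Analysis Suite.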
For the sequence CCGGAGTA, the binding signal is 0.227 ± 0.00414 E-score. For CAAGGATA the value was 0.184 ± 0.029 E-score; for CAAAACAC, 0.321 ± 0.0321 E-score. For CACTCTGA the value was 0.239 ± 0.0406 E-score.

Turning to CCAACTAG, the binding signal is 0.223 ± 0.00917 E-score.

Regarding ACTCCATG, the binding signal was determined as 0.212 ± 0.0247 E-score. For GACACAGC the value was 0.17 ± 0.0393 E-score; for CACGAAAA, 0.157 ± 0.0159 E-score. As for AGTACCCA, the binding signal was 0.175 ± 0.0132 E-score. For ACACAACA the value was 0.268 ± 0.0457 E-score. For GGCACCAC the value was 0.215 ± 0.0174 E-score; for CACTCGCA, 0.264 ± 0.0114 E-score; for TACACAAA, 0.247 ± 0.0503 E-score. For GTTCTACA the value was 0.239 ± 0.00598 E-score; for GTATCCGA, 0.312 ± 0.0026 E-score.

Turning to CGCGGGCA, the binding signal turned out to be 0.276 ± 0.0364 E-score. Take CCCCGACA: the binding signal is 0.324 ± 0.012 E-score. For CACACGGC the value was 0.161 ± 0.0205 E-score.

GTGTTATA: the binding signal was found to be 0.432 ± 0.0299 E-score. For the sequence GTATCGCA, the binding signal turned out to be 0.234 ± 0.0133 E-score. For ATAGGGGG the value was 0.259 ± 0.00343 E-score; for AAGTGTAG, 0.37 ± 0.0123 E-score. Turning to GCGTACCC, the binding signal amounted to 0.237 ± 0.0376 E-score.

On to CGGGGTAC, for which the binding signal came out at 0.224 ± 0.0106 E-score.

Regarding ATAGACAC, the binding signal was found to be 0.428 ± 0.0191 E-score. Take GACACCGC: the binding signal stood at 0.487 ± 0.00552 E-score. Next, GCACACTA: 0.2 E-score. For ACACCTCT, the binding signal is 0.467 ± 0.0079 E-score. For AACCCACC the value was 0.194 ± 0.0122 E-score. Take ACACTCTC: the binding signal was 0.3915 ± 0.00342 E-score. Consider ACCCTACG, for which the binding signal was 0.164 ± 0.0266 E-score. Next, ATTACCCC: 0.294 ± 0.00817 E-score. For CCCGCGTC the value was 0.193 ± 0.0507 E-score. For CGTGTATA the value was 0.367 ± 0.0156 E-score; for ACGCCGTG, 0.185 ± 0.00332 E-score; for GTCCTACA, 0.243 ± 0.0623 E-score. In the case of CCCCTTAC, the binding signal was determined as 0.245 ± 0.00846 E-score.

ATACTCTC: the binding signal was 0.158 ± 0.0315 E-score. Next, ACCCTCCG: 0.271 ± 0.0147 E-score. CGGAGTGA: the binding signal stood at 0.216 ± 0.008 E-score. On to CCTACACC, for which the binding signal amounted to 0.4819 ± 0.00223 E-score. CACTAACA: the binding signal came to 0.284 ± 0.0307 E-score. Next, ACACCATC: 0.4671 ± 0.000891 E-score; TCGATACA: 0.198 ± 0.0102 E-score. For GGGGTGCA the value was 0.273 ± 0.0552 E-score. For CGGAGTAA the value was 0.266 ± 0.0379 E-score. Turning to ACACGGGT, the binding signal amounted to 0.4532 ± 0.00279 E-score.

As to AATGGTAT, the binding signal was found to be 0.227 ± 0.00525 E-score. Take CAACCCCA: the binding signal worked out at 0.173 ± 0.00554 E-score. Next, CACACGTC: 0.221 ± 0.00539 E-score; CGAATCCG: 0.166 ± 0.0303 E-score; GAGCGACA: 0.185 ± 0.0595 E-score. For the sequence AAGGATAC, the binding signal is 0.275 ± 0.00871 E-score. For ACGCCACC the value was 0.194 ± 0.00825 E-score; for ACTCTACC, 0.151 ± 0.0299 E-score; for ACCCCGAT, 0.229 ± 0.00378 E-score. Next, GACACGCA: 0.416 ± 0.0252 E-score; CACTGGTA: 0.3128 ± 0.00191 E-score; ACGCAGTG: 0.212 ± 0.0202 E-score.

Regarding AACCCGGA, the binding signal was 0.201 ± 0.0406 E-score. Regarding ACCGACTC, the binding signal amounted to 0.204 ± 0.0477 E-score. For GACACTGA the value was 0.403 ± 0.0214 E-score; for CCGCCGTA, 0.164 ± 0.00253 E-score; for ACGGTGCT, 0.179 ± 0.0133 E-score. Next, CACCTACA: 0.41 ± 0.00505 E-score. Next, CTCGGATA: 0.188 ± 0.0289 E-score. For the sequence CCCCCGGA, the binding signal came to 0.263 ± 0.00617 E-score.

Consider ACTCGGCA, for which the binding signal is 0.161 ± 0.0126 E-score.

In the case of CGGGGATC, the binding signal was determined as 0.212 ± 0.00313 E-score.

Take ACCCGCCG: the binding signal was found to be 0.258 ± 0.00942 E-score. For ACCCGCGA the value was 0.239 ± 0.0203 E-score. For AGTGTAAG the value was 0.415 ± 0.026 E-score; for ACTATATC, 0.178 ± 0.0197 E-score. For GGTTAAAC the value was 0.183 ± 0.0367 E-score; for AACACGGT, 0.383 ± 0.0148 E-score; for CGGAACAC, 0.411 ± 0.0112 E-score.

For the sequence ACTAAAAC, the binding signal stood at 0.168 ± 0.0313 E-score.

In the case of ATACCCTA, the binding signal worked out at 0.312 ± 0.0168 E-score. With ATCCACTC, the binding signal came to 0.203 ± 0.0237 E-score. As for CACACGAG, the binding signal was determined as 0.238 ± 0.00672 E-score. For ACCTTGTA the value was 0.203 ± 0.0145 E-score; for AAACCCAG, 0.219 ± 0.0117 E-score. Turning to GGGGTGAA, the binding signal turned out to be 0.154 ± 0.0542 E-score. Take ACACCGAT: the binding signal turned out to be 0.473 ± 0.00479 E-score.

Regarding AACCGGTG, the binding signal came to 0.299 ± 0.0429 E-score. For CCATGGAA the value was 0.156 ± 0.015 E-score; for CGATGTAC, 0.254 ± 0.0159 E-score.

These data come from PMC10668032, “Altered binding affinity of SIX1-Q177R correlates with enhanced WNT5A and WNT pathway effector expression in Wilms tumor”.
